From ChEMBL document CHEMBL2218924, “A broad activity screen in support of a chemogenomic map for kinase signalling research and drug discovery” (Biochem J, 2013)

Experiments:
[1] = target: T1, Serine/threonine-protein kinase 17A (Homo sapiens) (UniProt Q9UEE5); settings: at 10 µM
T1 sequence (whole entry): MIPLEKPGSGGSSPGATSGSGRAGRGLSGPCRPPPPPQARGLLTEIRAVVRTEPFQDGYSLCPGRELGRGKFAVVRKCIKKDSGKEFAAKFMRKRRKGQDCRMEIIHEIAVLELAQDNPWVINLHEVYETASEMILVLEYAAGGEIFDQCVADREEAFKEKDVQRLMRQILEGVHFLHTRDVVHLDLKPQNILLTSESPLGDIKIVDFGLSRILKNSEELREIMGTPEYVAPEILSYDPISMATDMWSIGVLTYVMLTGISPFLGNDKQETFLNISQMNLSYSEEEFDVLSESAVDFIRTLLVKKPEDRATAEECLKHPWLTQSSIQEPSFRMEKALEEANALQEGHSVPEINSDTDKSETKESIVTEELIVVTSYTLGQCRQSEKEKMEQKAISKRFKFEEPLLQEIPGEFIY

[2] = target: T2, Dual specificity tyrosine-phosphorylation-regulated kinase 2 (Homo sapiens) (UniProt Q92630); settings: at 1 µM
T2 sequence (whole entry): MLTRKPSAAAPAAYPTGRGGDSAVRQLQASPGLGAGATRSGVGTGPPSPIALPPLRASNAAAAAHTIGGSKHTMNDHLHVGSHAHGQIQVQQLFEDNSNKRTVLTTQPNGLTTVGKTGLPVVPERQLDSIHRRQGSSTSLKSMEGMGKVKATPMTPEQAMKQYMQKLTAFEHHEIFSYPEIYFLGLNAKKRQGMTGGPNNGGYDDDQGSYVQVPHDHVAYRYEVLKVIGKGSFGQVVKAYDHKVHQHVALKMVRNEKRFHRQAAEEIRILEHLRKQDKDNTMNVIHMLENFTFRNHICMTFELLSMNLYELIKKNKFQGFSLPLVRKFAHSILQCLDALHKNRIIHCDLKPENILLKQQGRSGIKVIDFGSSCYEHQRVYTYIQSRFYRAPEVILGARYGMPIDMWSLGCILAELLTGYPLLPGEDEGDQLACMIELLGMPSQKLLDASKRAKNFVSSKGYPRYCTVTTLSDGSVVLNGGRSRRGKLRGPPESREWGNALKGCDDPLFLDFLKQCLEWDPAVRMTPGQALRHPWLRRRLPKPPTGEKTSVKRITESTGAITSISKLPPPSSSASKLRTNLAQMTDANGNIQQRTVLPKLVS

[3] = target: T2, Dual specificity tyrosine-phosphorylation-regulated kinase 2 (Homo sapiens); settings: at 10 µM
[4] = target: T3, Ephrin type-A receptor 1 (Homo sapiens) (UniProt P21709); settings: at 1 µM
T3 sequence (whole entry): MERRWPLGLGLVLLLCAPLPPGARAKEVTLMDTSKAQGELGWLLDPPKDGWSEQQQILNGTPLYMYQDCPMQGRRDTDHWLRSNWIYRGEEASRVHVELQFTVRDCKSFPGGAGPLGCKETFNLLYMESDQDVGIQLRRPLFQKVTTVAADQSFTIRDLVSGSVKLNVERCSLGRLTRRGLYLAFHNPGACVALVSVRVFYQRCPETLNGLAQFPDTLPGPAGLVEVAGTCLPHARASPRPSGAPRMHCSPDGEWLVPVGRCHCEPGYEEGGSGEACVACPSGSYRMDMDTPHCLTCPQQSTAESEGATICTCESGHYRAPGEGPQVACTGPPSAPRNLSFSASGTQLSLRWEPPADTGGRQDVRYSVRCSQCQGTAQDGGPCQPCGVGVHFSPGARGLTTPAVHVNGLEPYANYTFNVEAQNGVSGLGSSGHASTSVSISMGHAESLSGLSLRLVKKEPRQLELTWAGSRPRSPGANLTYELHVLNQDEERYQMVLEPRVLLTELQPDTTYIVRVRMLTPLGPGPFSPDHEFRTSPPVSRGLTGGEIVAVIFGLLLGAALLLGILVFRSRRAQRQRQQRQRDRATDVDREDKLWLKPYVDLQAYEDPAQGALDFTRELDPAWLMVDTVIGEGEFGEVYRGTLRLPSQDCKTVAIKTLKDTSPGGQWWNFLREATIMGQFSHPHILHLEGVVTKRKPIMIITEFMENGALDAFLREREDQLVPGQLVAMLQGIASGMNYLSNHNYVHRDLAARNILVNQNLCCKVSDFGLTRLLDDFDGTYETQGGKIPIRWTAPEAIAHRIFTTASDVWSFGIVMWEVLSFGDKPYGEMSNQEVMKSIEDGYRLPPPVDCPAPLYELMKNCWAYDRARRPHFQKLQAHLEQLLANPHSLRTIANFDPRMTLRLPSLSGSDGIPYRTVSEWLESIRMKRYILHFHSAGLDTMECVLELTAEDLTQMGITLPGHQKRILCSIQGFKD

[5] = target: T3, Ephrin type-A receptor 1 (Homo sapiens); settings: at 10 µM
[6] = target: Ephrin type-A receptor 2 (Homo sapiens) (UniProt P29317); settings: at 1 µM
Sequence of Ephrin type-A receptor 2 (Homo sapiens) (P29317 whole entry): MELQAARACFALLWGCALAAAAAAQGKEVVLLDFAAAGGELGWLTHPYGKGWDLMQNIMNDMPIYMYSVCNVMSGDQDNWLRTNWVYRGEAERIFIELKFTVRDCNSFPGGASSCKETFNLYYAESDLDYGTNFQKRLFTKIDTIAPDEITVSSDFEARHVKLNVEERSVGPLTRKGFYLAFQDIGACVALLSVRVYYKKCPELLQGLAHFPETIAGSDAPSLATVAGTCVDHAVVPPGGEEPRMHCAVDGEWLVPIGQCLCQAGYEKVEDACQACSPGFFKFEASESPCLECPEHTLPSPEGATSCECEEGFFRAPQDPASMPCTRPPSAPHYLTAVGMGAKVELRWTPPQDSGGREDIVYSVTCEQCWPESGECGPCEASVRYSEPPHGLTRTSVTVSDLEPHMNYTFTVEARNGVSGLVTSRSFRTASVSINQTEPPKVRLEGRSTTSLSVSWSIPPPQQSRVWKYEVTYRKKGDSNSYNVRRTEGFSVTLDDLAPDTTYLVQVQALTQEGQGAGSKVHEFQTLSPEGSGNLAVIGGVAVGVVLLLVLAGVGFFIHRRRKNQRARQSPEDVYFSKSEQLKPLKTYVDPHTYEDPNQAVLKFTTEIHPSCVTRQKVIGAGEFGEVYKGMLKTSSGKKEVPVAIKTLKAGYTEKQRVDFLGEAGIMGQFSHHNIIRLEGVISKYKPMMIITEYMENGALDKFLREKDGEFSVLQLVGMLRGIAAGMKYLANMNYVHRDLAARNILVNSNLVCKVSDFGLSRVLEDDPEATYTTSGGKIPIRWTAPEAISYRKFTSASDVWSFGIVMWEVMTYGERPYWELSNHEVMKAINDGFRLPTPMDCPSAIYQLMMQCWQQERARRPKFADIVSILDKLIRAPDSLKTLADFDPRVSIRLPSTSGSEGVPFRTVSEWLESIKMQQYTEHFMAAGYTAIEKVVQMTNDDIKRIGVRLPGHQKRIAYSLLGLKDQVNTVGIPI

[7] = target: Ephrin type-A receptor 2 (Homo sapiens) (UniProt P29317); settings: at 10 µM
[8] = target: T4, Ephrin type-A receptor 3 (Homo sapiens) (UniProt P29320); settings: at 1 µM
T4 sequence (whole entry): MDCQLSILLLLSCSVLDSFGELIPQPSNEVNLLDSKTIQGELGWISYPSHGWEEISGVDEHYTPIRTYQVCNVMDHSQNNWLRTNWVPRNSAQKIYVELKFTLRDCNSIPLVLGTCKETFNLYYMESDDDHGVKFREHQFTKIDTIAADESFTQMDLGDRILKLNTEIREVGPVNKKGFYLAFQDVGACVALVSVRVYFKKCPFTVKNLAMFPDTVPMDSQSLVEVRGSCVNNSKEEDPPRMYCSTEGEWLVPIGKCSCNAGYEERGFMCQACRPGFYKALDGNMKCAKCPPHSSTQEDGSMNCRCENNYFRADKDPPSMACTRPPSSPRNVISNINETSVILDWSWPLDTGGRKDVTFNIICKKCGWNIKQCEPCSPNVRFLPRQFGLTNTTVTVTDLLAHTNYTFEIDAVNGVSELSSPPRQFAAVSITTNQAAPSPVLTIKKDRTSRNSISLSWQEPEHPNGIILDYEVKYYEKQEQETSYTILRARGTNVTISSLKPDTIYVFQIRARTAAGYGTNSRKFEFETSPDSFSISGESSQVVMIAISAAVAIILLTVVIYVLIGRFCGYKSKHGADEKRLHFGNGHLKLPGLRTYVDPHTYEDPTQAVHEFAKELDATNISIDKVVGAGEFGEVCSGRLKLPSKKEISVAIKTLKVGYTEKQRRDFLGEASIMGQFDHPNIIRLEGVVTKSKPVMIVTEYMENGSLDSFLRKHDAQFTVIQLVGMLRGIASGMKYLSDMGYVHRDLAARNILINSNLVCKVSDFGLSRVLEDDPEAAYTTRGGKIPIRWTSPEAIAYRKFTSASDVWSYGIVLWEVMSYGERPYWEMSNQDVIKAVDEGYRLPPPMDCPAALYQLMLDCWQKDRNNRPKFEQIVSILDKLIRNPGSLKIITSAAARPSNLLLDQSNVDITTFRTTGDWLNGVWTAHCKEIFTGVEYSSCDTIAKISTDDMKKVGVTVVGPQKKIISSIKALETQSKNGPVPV

[9] = target: Epidermal growth factor receptor (Homo sapiens) (UniProt P00533); settings: at 1 µM
Sequence of Epidermal growth factor receptor (Homo sapiens) (P00533 whole entry): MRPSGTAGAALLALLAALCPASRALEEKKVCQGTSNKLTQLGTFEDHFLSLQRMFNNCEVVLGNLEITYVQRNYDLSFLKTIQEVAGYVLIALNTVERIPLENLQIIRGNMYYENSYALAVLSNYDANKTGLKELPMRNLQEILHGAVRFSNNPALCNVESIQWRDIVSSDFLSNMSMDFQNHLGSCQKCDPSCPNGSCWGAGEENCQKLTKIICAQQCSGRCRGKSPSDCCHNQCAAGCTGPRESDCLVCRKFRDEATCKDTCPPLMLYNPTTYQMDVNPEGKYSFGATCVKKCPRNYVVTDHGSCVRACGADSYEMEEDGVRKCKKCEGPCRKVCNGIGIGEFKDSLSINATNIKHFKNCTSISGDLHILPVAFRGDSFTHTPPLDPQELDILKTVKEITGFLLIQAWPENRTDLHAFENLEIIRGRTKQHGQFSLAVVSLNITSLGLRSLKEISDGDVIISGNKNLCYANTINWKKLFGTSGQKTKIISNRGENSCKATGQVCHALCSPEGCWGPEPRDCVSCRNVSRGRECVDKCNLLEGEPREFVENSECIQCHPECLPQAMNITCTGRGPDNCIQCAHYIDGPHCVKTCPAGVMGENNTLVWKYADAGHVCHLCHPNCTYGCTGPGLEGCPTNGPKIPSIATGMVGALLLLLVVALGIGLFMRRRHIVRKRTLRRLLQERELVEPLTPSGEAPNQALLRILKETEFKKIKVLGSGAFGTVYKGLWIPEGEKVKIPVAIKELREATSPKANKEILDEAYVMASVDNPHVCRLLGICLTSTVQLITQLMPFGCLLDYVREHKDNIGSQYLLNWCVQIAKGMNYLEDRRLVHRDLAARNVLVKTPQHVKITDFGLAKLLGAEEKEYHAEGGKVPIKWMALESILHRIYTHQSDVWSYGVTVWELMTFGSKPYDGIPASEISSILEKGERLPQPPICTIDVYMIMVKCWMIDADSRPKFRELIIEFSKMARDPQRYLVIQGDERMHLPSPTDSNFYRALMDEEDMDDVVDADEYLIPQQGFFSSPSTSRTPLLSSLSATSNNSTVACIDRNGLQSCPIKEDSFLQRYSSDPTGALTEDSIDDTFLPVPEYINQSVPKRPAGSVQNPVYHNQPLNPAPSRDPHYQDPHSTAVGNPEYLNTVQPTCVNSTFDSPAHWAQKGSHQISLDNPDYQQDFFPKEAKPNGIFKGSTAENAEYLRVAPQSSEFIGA

[10] = target: Epidermal growth factor receptor (Homo sapiens) (UniProt P00533); settings: at 10 µM

Structure (SMILES)	residual activity [1] [%]	residual activity [2] [%]	residual activity [3] [%]	residual activity [4] [%]	residual activity [5] [%]	residual activity [6] [%]	residual activity [7] [%]	residual activity [8] [%]	residual activity [9] [%]	residual activity [10] [%]
CN(C)c1ccc(/C=C2\C(=O)Nc3ccccc32)cc1	6	98	98	100	102	123	107	99	–	–
CCOc1cc2ncnc(Nc3cccc(Br)c3)c2cc1OCC	60	92	58	32	4	85	18	81	-5	-4
CO[C@H]1[C@@H](OC)C[C@H](C)[C@@H](OC)C2=CC(=O)C=C(NC(=O)/C(C)=C/C=C/[C@H](OC)[C@@H](OC(N)=O)/C(C)=C/[C@@H]1C)C2=O	88	95	101	94	102	105	113	101	–	–
Ic1cccc(CSc2nnc(-c3ccncc3)o2)c1	3	87	60	95	88	90	91	96	–	–
CO[C@H]1C[C@@H]2CC[C@@H](C)[C@@](O)(O2)C(=O)C(=O)N2CCCC[C@H]2C(=O)O[C@H]([C@H](C)C[C@@H]2CC[C@@H](O)[C@H](OC)C2)CC(=O)[C@H](C)/C=C(\C)[C@@H](O)[C@@H](OC)C(=O)[C@H](C)C[C@H](C)/C=C/C=C/C=C/1C	149	99	101	84	65	110	120	103	–	–
CNc1cc2c(Nc3cccc(Br)c3)ncnc2cn1	11	90	86	72	59	94	75	93	–	–
O=C(Nc1cccc(Nc2nccc(Nc3cccc(C(F)(F)F)c3)n2)c1)C1CC1	10	95	96	22	22	79	19	95	61	19
c1ccc(-c2n[nH]c3c2oc2ccccc23)cc1	5	83	71	98	99	–	–	–	–	–
NC(=O)c1ccc2[nH]c(-c3ccc(Oc4ccc(Cl)cc4)cc3)nc2c1	42	87	53	96	85	100	116	100	111	115
Cc1nc2cc3nc(-c4cccs4)cnc3cc2n1C	14	108	87	111	121	110	105	127	–	–
Cc1ccc(S(=O)(=O)/C=C/C#N)cc1	95	96	102	95	92	106	108	103	–	–
C[C@@H](N)[C@H]1CC[C@H](C(=O)Nc2ccncc2)CC1	67	101	91	101	96	96	98	103	–	–
O=C1c2ccccc2-[n+]2ccc3c([nH]c4ccccc43)c21	114	99	92	78	91	89	101	89	–	–
CCN(CC)CCCCN1c2ccccc2Oc2ccc(Cl)cc21	138	105	103	102	124	108	109	113	124	127
CO[C@@H]1[C@H](N(C)C(=O)c2ccccc2)C[C@H]2O[C@]1(C)n1c3ccccc3c3c4c(c5c6ccccc6n2c5c31)C(=O)NC4	9	90	88	87	81	97	95	97	101	–
O=c1cc(-c2cccc3c2Sc2ccccc2S3)oc(N2CCOCC2)c1	93	101	95	105	94	100	82	100	–	–
